Test results: PubChem BioAssay (NCI)
About 83,000 compounds went through this panel and 20% of them were active in at least one assay; those are over-represented in the sample as a whole.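 Cells were grown in 96-well plates and exposed to the test compound at a single concentration for 48 hours; results are reported as percent growth, with values below 10 considered active.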 Unmarked numbers belong to inactive results. Calls of active or inactive are those of the source.

Columns and labels:
Assay in all cases: NCI-60 one-dose screen, 48 h (100 = growth as untreated, 0 = no growth, -100 = all killed)
Details in all cases: 10 µM unless noted
[1] = test system: DU-145 prostate
[2] = test system: K-562 leukemia
[3] = test system: MALME-3M melanoma
[4] = test system: MDA-MB-231 breast
[5] = test system: RXF 393 renal
[6] = test system: SF-268 CNS
[7] = test system: SF-295 CNS
[8] = test system: SF-539 CNS
[9] = test system: UACC-257 melanoma
[10] = test system: M14 melanoma
[11] = test system: HCT-15 colon
[12] = test system: HT29 colon
[13] = test system: SNB-75 CNS
[14] = test system: SNB-19 CNS
[15] = test system: U251 CNS
[16] = test system: PC-3 prostate
[17] = test system: SK-MEL-5 melanoma
[18] = test system: UACC-62 melanoma
[19] = test system: SK-MEL-28 melanoma

## Cc1cc2nc3c4cc(Cl)ccc4n(CCN(C)C)c3nc2cc1C
[1]
  growth: 15.3%
[2]
  growth: 3.43% (active)
[3]
  growth: -45.5% (active)
[4]
  growth: 7.77% (active)
[5]
  growth: -0.246% (active)
[6]
  growth: 33.3%
[7]
  growth: 11.4%
[8]
  growth: 14.1%
[9]
  growth: 38.7%
[10]
  growth: -45.7% (active)
[11]
  growth: -25.1% (active)
[12]
  growth: 1% (active)
[13]
  growth: 26.3%
[14]
  growth: 15.4%
[15]
  growth: 12.3%
[16]
  growth: 27.2%
[17]
  growth: 41%
[18]
  growth: -70.7% (active)
[19]
  growth: -59.3% (active)

## CC(=O)NC1=C(C#N)C(c2ccccc2Cl)c2c(ccc3ccccc23)O1 (stereo not given)
[1]
  growth: 89.1%
[2]
  growth: 19.4%
[3]
  growth: 48.4%
[4]
  growth: 66.6%
[5]
  growth: 77.2%
[6]
  growth: 68.5%
[7]
  growth: 25.7%
[8]
  growth: 58.4%
[9]
  growth: 76.7%
[10]
  growth: 31.1%
[11]
  growth: 32%
[12]
  growth: 51.6%
[13]
  growth: 30.1%
[14]
  growth: 58.1%
[15]
  growth: 69.3%
[16]
  growth: 60.6%
[17]
  growth: 56.7%
[18]
  growth: 36.6%
[19]
  growth: 66.4%

## O=C1/C(=C\c2ccco2)SC(=S)N1CCc1ccc(O)cc1
[1]
  growth: 67.8%
[2]
  growth: 84.8%
[3]
  growth: 82%
[4]
  growth: 80.5%
[5]
  growth: 98.3%
[6]
  growth: 94.8%
[7]
  growth: 105%
[8]
  growth: 88.5%
[9]
  growth: 90.1%
[10]
  growth: 96%
[11]
  growth: 92.7%
[12]
  growth: 114%
[13]
  growth: 78.5%
[14]
  growth: 95.6%
[15]
  growth: 96.7%
[16]
  growth: 97.5%
[17]
  growth: 97.4%
[18]
  growth: 85.3%
[19]
  growth: 98.3%

## O=c1[nH]c(=S)[nH]c2nc[nH]c12
[1]
  growth: 107%
[2]
  growth: 89.2%
[3]
  growth: 112%
[4]
  growth: 109%
[5]
  growth: 79.5%
[6]
  growth: 97.9%
[7]
  growth: 106%
[8]
  growth: 105%
[9]
  growth: 96.6%
[10]
  growth: 90.7%
[11]
  growth: 99.5%
[12]
  growth: 103%
[13]
  growth: 84.6%
[14]
  growth: 107%
[15]
  growth: 105%
[16]
  growth: 96.9%
[17]
  growth: 110%
[18]
  growth: 97.6%
[19]
  growth: 110%

## COc1cc2nc(Cl)nc(Nc3cccc(C(=O)/C=C/c4ccc(Br)cc4)c3)c2cc1OC
[1]
  growth: 97.6%
[2]
  growth: 35.9%
[3]
  growth: 105%
[4]
  growth: 78%
[5]
  growth: 85.1%
[6]
  growth: 94.5%
[7]
  growth: 86.1%
[8]
  growth: 82.2%
[9]
  growth: 107%
[10]
  growth: 89.8%
[11]
  growth: 43.6%
[12]
  growth: 68.4%
[13]
  growth: 76.6%
[14]
  growth: 86.1%
[15]
  growth: 80%
[16]
  growth: 65.5%
[17]
  growth: 91.6%
[18]
  growth: 81.5%
[19]
  growth: 92.7%

## C[C@H]1[C@H]2C3=CC[C@@H]4[C@@]5(C)C/C(=C/c6ccco6)C(=O)C(C)(C)[C@@H]5CC[C@@]4(C)[C@]3(C)CC[C@@]2(C(=O)N2CCOCC2)CC[C@@H]1C
[1]
  growth: 88.1%
[2]
  growth: 27.4%
[3]
  growth: 83.3%
[4]
  growth: 90.5%
[5]
  growth: 62%
[6]
  growth: 85.8%
[7]
  growth: 81.4%
[8]
  growth: 82.7%
[9]
  growth: 88.4%
[10]
  growth: 76.9%
[11]
  growth: 40.2%
[12]
  growth: 28.9%
[13]
  growth: 99.4%
[14]
  growth: 71.3%
[15]
  growth: 49.1%
[16]
  growth: 39.1%
[17]
  growth: 72.1%
[18]
  growth: 60.5%
[19]
  growth: 69.7%

## CC(=O)N1N=C(c2ccc(C)cc2)CC1c1ccc(Oc2ccc(Br)cc2)cc1 (stereo not given)
[1]
  growth: 91.4%
[2]
  growth: 75.3%
[3]
  growth: 87.6%
[4]
  growth: 85.7%
[5]
  growth: 92.8%
[6]
  growth: 79.5%
[7]
  growth: 94.4%
[8]
  growth: 94.7%
[9]
  growth: 96%
[10]
  growth: 88.3%
[11]
  growth: 80.4%
[12]
  growth: 79%
[13]
  growth: 73.7%
[14]
  growth: 84.9%
[15]
  growth: 75.3%
[16]
  growth: 87%
[17]
  growth: 91.7%
[18]
  growth: 64.4%
[19]
  growth: 105%

## CCN1CCN(C(=O)[C@]23CCC(C)(C)C[C@@H]2C2=CC[C@@H]4[C@@]5(C)C/C(=C/c6ccncc6)C(=O)C(C)(C)[C@@H]5CC[C@@]4(C)[C@]2(C)CC3)CC1
[1]
  growth: -16.9% (active)
[2]
  growth: -13.1% (active)
[3]
  growth: -87.9% (active)
[4]
  growth: -59.9% (active)
[5]
  growth: -93.3% (active)
[6]
  growth: 14.8%
[7]
  growth: -55.9% (active)
[8]
  growth: -96.4% (active)
[9]
  growth: -2.01% (active)
[10]
  growth: -76% (active)
[11]
  growth: -63.9% (active)
[12]
  growth: -39.8% (active)
[13]
  growth: 25%
[14]
  growth: -16.1% (active)
[15]
  growth: -77.2% (active)
[16]
  growth: -5% (active)
[17]
  growth: -98.8% (active)
[18]
  growth: -86% (active)
[19]
  growth: -82.5% (active)

## CCCC1CCCCN1C(=O)OCC(C)C (stereo not given)
[1]
  growth: 104%
[2]
  growth: 103%
[3]
  growth: 107%
[4]
  growth: 109%
[5]
  growth: 119%
[6]
  growth: 96.1%
[7]
  growth: 94.5%
[8]
  growth: 100%
[9]
  growth: 110%
[10]
  growth: 109%
[11]
  growth: 108%
[12]
  growth: 102%
[13]
  growth: 99.5%
[14]
  growth: 102%
[15]
  growth: 103%
[16]
  growth: 96.5%
[17]
  growth: 109%
[18]
  growth: 103%
[19]
  growth: 113%

## Cc1ccc(-c2ccc(/C=C(\C#N)c3nc(-c4ccco4)cs3)o2)cc1
[1]
  growth: 108%
[2]
  growth: 95%
[3]
  growth: 109%
[4]
  growth: 93%
[5]
  growth: 136%
[6]
  growth: 107%
[7]
  growth: 96.6%
[8]
  growth: 103%
[9]
  growth: 113%
[10]
  growth: 93.7%
[11]
  growth: 69.2%
[12]
  growth: 102%
[13]
  growth: 84.9%
[14]
  growth: 99.6%
[15]
  growth: 98.7%
[16]
  growth: 100%
[17]
  growth: 87.8%
[18]
  growth: 87.5%
[19]
  growth: 112%

## CC1(C)C(=O)/C(=C\c2ccccn2)C[C@]2(C)[C@H]3CC[C@@H]4[C@@H](C(=O)/C=C/c5ccccn5)CC[C@@]4(C)[C@]3(C)CC[C@@H]12
[1]
  growth: -77.1% (active)
[2]
  growth: 0.811% (active)
[3]
  growth: -35.8% (active)
[4]
  growth: -60% (active)
[5]
  growth: -90.7% (active)
[6]
  growth: 9.75% (active)
[7]
  growth: -77.9% (active)
[8]
  growth: -43.5% (active)
[9]
  growth: 7.39% (active)
[10]
  growth: 3.45% (active)
[11]
  growth: -31% (active)
[12]
  growth: -13.6% (active)
[13]
  growth: -3.97% (active)
[14]
  growth: 4.66% (active)
[15]
  growth: -80.5% (active)
[16]
  growth: 9.61% (active)
[17]
  growth: -82.5% (active)
[18]
  growth: -54.2% (active)
[19]
  growth: -32.1% (active)

## C=C(C)[C@@H]1CC[C@]2(C(=O)OC)CC[C@]3(C)[C@H](CC[C@@H]4[C@@](C)(CC/C(N)=N/O)[C@H](C(=C)C)CC[C@]43C)[C@@H]12
[1]
  growth: 104%
[2]
  growth: 86.3%
[3]
  growth: 98.2%
[4]
  growth: 104%
[5]
  growth: 112%
[6]
  growth: 96.6%
[7]
  growth: 96.4%
[8]
  growth: 97.5%
[9]
  growth: 103%
[10]
  growth: 99.1%
[11]
  growth: 102%
[12]
  growth: 99.1%
[13]
  growth: 95.4%
[14]
  growth: 95.9%
[15]
  growth: 97.7%
[16]
  growth: 86.1%
[17]
  growth: 94.2%
[18]
  growth: 99.6%
[19]
  growth: 101%

## Cn1cccc1/C=C1/SC(=S)N(CCc2ccc(O)cc2)C1=O
[1]
  growth: 82.3%
[2]
  growth: 18.6%
[3]
  growth: 36.7%
[4]
  growth: 59.1%
[5]
  growth: 76.6%
[6]
  growth: 74%
[7]
  growth: 37.6%
[8]
  growth: 43.6%
[9]
  growth: 74.1%
[10]
  growth: 19.9%
[11]
  growth: 22.7%
[12]
  growth: 94.9%
[13]
  growth: 41.2%
[14]
  growth: 47.2%
[15]
  growth: 41.8%
[16]
  growth: 69%
[17]
  growth: 44.2%
[18]
  growth: 24.9%
[19]
  growth: 57.3%

## NC1=NN=C2N(N)C(=O)c3cnn(-c4ccccc4)c3N2c2nc(-c3ccccc3)cc(-c3ccccc3)c21
[1]
  growth: 108%
[2]
  growth: 92.9%
[3]
  growth: 120%
[4]
  growth: 89.4%
[5]
  growth: 138%
[6]
  growth: 105%
[7]
  growth: 94.6%
[8]
  growth: 103%
[9]
  growth: 108%
[10]
  growth: 99.2%
[11]
  growth: 99.8%
[12]
  growth: 102%
[13]
  growth: 86.2%
[14]
  growth: 93.5%
[15]
  growth: 96.3%
[16]
  growth: 90.5%
[17]
  growth: 94%
[18]
  growth: 82.9%
[19]
  growth: 118%

## COc1cc(OC)c2c(c1)c1nc3cc(C)c(C)cc3nc1n2CCN(C)C
[1]
  growth: 90.2%
[2]
  growth: 78.3%
[3]
  growth: 80.9%
[4]
  growth: 79.5%
[5]
  growth: 96.2%
[6]
  growth: 93.7%
[7]
  growth: 90.2%
[8]
  growth: 86%
[9]
  growth: 94.9%
[10]
  growth: 84.2%
[11]
  growth: 77.2%
[12]
  growth: 85.8%
[13]
  growth: 74.6%
[14]
  growth: 89.1%
[15]
  growth: 90.9%
[16]
  growth: 85.3%
[17]
  growth: 94.4%
[18]
  growth: 94.3%
[19]
  growth: 104%
